In the library only some 2.3% were active in any assay of this set; here they are far more common.
TLR4-MyD88 inh – inhibitors of human TLR4-MyD88 binding. O00206. Cell-based TLR4-MyD88 binding inhibition assay. AID 811. inhibition, % at 10 µM. actives 0.06% (n = 16,000); in the data active means inhibition above about 45%
S1P1 ag – activates the human S1P1 receptor; S1P1 agonist cell-based reporter assay; actives 1.5% (n = 16,000); activation, % at 4.5 µM; AID 1044; in the data active means activation above about 80%
rat GALR2 agon – GALR2 (rat) receptor agonism; actives 0.5% (n = 16,000); activation, % at 10 µM; O08726; cell-based GALR2 agonist screen; in the data active means activation above about 15%
Target sequence (O08726 whole entry, looked up): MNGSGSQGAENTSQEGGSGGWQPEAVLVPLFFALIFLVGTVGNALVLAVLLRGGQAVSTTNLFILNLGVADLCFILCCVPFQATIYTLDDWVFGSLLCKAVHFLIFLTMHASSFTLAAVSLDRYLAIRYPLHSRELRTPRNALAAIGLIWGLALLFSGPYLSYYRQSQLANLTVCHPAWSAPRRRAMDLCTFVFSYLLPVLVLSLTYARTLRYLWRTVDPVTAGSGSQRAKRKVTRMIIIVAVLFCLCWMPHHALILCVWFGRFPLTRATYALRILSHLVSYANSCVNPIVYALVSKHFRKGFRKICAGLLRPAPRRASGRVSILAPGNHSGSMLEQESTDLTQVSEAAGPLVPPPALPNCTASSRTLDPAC
Numbers stand for hits; n = inactive; x = no result given.

SMILES	TLR4-MyD88 inh	S1P1 ag	rat GALR2 agon
COC(=O)CNC(=O)c1ccccc1	n	n	n
Cc1n[nH]c(C)c1N=Nc1ccc(Cl)cc1Cl	n	n	n
Cc1onc(-c2ccccc2)c1-c1csc(CS(=O)(=O)C(C)(C)C)n1	n	n	n
O=C1CNC(=S)N1Cc1ccccn1	n	n	n
N#C/C(=N\Nc1cccc(C(F)(F)F)c1)S(=O)(=O)c1ccsc1	n	97.0	n
COc1ccc(C(=O)Sc2ccccc2)cc1	n	n	n
FC(F)(F)c1ccn(-c2nc(-c3ccccc3)ns2)n1	n	n	n
Cn1ccc(-c2cccc([N+](=O)[O-])c2)n1	n	n	n
O=C(Nc1ccc(-c2nc3ccccc3s2)cc1)Nc1cc(F)cc2c1OCOC2	n	n	33.4
O=C(NNC(=S)NCc1ccco1)c1ccc(Cl)cc1Cl	n	n	n
O=C(Nc1ccccc1)Nc1ccccc1Sc1nccc(C(F)(F)F)n1	n	n	n
Cn1cccc1C(=O)/C(C#N)=C/c1cccs1	n	n	n
O=C(NNC(=O)Nc1ccc(OC(F)(F)F)cc1)Nc1ccc(OC(F)(F)F)cc1	n	n	n
COc1cc(NC(=O)c2cc(OC)c(OC)c(OC)c2)c(OC)cc1Cl	n	n	n
CCOC(=O)Cn1c(=O)c2ccsc2c2c(C#N)c(SC)sc21	n	n	139.3
CC(C)(C)c1ccc(NC(=O)c2ccc(N3C(=O)CSCC3=O)cc2)cc1	x	93.5	n
Cc1ccccc1C(=O)NC(NCc1ccco1)(C(F)(F)F)C(F)(F)F	n	n	n
COc1ccccc1C1CCN(c2ccc(CO)cc2[N+](=O)[O-])CC1	n	92.3	n
N#CCc1c([N+](=O)[O-])ccc2c1ccn2Cc1ccccc1	n	n	n
Cc1nnc(SCc2ccc([N+](=O)[O-])cc2)s1	n	n	n
O=C(c1ccc([N+](=O)[O-])cc1)c1ccc2c(c1)CCC2	n	n	n
Cc1onc(-c2c(Cl)cccc2Cl)c1C(=O)NC(C#N)c1ccc2c(c1)OCO2 (centres undefined)	n	n	n
Cc1cc(-c2ccsc2)n[nH]c1=O	n	n	n
CCSC(SCC)[C@@H](O)[C@H](O)[C@H](O)[C@@H](O)CO	n	n	n
COc1ccc(N=Nc2ccc(OC)c(OC)c2)cc1OC	n	92.7	n
SMILES	TLR4-MyD88 inh	S1P1 ag	rat GALR2 agon
COC(=O)c1cc(NC(=O)c2c(Cl)cccc2Cl)ccc1N1CCOCC1	n	n	n
COc1ccc(-n2nnc(C(=O)O)c2C)cc1	n	n	n
Cc1cc(NS(=O)(=O)c2ccc(S(=O)(=O)c3ncc(C(F)(F)F)cc3Cl)s2)no1	n	n	n
COC(=O)c1ccccc1NC1=NCCS1	n	n	n
c1ccc(-c2[nH]c3ccccc3c2-c2ccccc2)cc1	n	n	n
Cc1ccc(S(=O)(=O)NC(=O)NCc2nc(-c3ccc(C(F)(F)F)cc3)no2)cc1	n	n	n
COC(CN=C(NC#N)SC)OC	n	n	n
O=C(O)CSC(=S)c1ccccc1	n	n	n
COc1ccc(NCCC#N)cc1	n	n	n
O=C(CS(=O)(=O)c1ccc(Cl)cc1)NOC(=O)c1cc(Cl)cc(Cl)c1	n	n	n
O=C(CSc1ccccn1)Nc1ccccc1Sc1nccc(C(F)(F)F)n1	n	83.7	n
NNC(=O)c1ccccc1-n1cccc1	n	n	n
CS(=O)(=NS(=O)(=O)c1cccc2nsnc12)c1ccc(Cl)cc1 (centres undefined)	n	n	n
N#C/C(N=Cc1ccc(Cl)cc1)=C(\C#N)NC(=O)Nc1ccc(OC(F)(F)F)cc1	n	100.5	n
COC(=O)c1cc(NC(=O)/C=C/c2ccc(OC)c(OC)c2Cl)ccc1N1CCOCC1	n	84.6	n
CC(=O)Nc1ccc(/C=N/NC(=O)c2ccc(C(C)(C)C)cc2)cc1	n	n	n
CC(C)c1cc(Br)c(NC(=O)NCCN2CCNC2=O)c(Br)c1	n	n	n
CCOC(=O)CSc1sc(C(=O)OCC)c(-c2cccs2)c1C#N	n	n	n
COc1ccc(CC(C)=C(C#N)C#N)cc1OC	n	n	n
Nc1c(Cl)cc(C(=O)Nc2cc(Cl)c(Cl)cc2Cl)cc1Cl	n	n	16.6
O=C(NCC(O)COCc1ccccc1)c1ccccc1 (centres undefined)	n	n	29.1
N/C(=N\OC(=O)c1ccc(Cl)cc1)c1ccc([N+](=O)[O-])cc1	n	n	n
Cc1cc(C(=O)Nc2ccc(N3CCOCC3)cc2)nn1C	n	n	n
COc1ccc(/C(=C/C(=O)c2ccccc2)CC(=O)c2ccccc2)cc1	n	n	n
O=c1[nH]c2ccccc2nc1-c1c[nH]c2ccccc12	n	n	81.6
OC[C@@H](O)[C@H](O)[C@H](O)[C@@H](O)C(SCc1ccccc1)SCc1ccccc1	n	103.5	n
CC1(C)OC(=O)C(=NNc2cc(C(F)(F)F)cc(C(F)(F)F)c2)C(=O)O1	n	n	n
CC(=O)/C(=C\N(C)C)SCc1ccccc1C	n	96.6	n
COc1cc(C=Nc2ccc(Cl)cc2)ccc1OC(=O)C1CC1	n	n	n
Cc1c(C)c(C)c(C(=O)c2ccccc2C(=O)NN)c(C)c1C	n	81.0	n
